Compounds with a hit are over-represented: about 1.8% of the library has one in this group of screens.
GRK2 inh – compounds blocking aptamer binding on GRK2 – biochemical, human GRK2, bead flow cytometry, HTS, primary screen. Beta-adrenergic receptor kinase 1 (Homo sapiens), P25098. FAM-aptamer displacement from GRK2. inhibition of aptamer binding, % at 10 µM. hit rate 0.59% among 330,000. AID 488847, 2010;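 active = inhibition of aptamer binding above 40%, roughly 3 SD of noise, on plates passing a quality check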;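 also: median bead fluorescence of bound FAM aptamer so fluorescent compounds give negative values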
Neddylation inh – inhibitors of cullin neddylation, primary screen, biochemical, TR-FRET, uHTS, NAE and Ubc12; inhibition, % at 25 µM; hit rate 0.58% among 360,000; AID 651699, 2012; in the data active = inhibition above about 36%
HDAC3 inhib – HDAC3 deacetylase inhibitors, primary screen, biochemical, fluorescence, cell-free homogeneous; Histone deacetylase 3 (Homo sapiens), O15379; recombinant HDAC3, fluorogenic peptide/trypsin coupled; inhibition, % at 8.3 µM; hit rate 0.15% among 320,000; AID 2718, 2010; in the data active = inhibition above about 26%, passing the limit was not always enough
Target sequence (O15379 whole entry, looked up): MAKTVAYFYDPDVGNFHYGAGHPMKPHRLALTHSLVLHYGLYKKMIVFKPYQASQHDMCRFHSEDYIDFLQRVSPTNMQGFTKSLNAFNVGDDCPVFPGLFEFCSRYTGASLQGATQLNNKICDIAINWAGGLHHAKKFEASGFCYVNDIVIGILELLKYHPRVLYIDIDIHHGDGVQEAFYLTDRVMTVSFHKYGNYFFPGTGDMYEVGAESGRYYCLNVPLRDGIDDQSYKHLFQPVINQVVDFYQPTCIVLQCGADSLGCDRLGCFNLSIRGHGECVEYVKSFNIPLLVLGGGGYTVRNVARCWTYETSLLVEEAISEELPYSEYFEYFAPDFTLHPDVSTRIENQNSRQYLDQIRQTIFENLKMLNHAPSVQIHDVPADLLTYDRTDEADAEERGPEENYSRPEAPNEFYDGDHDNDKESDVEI
Cardio protect – cardioprotection against H2O2-induced cell death, primary screen, uHTS, H9c2 cells, ATPLite luminescence | protection from H2O2 cell death, % at 20 µM | H9c2 cardiomyocytes, H2O2 injury protection, 2 h | hit rate 0.63% among 360,000;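 active = compounds giving at least 50% protection of heart cells from peroxide-induced death in the single-dose screen, raw or plate-pattern-corrected value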
Neddyl inh conf – blockade of NEDD8 conjugation to cullin – biochemical, TR-FRET, single concentration, confirmation. shares compounds with Neddylation inh. TR-FRET cullin neddylation biochemical assay. calls only at 25 µM. hit rate 13% among 1,800. AID 652217, 2013; in the data active = inhibition above about 40%;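 also: neddylation substrate is the cullin 1 ring ligase complex with SKP2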
Large screens that a line does not name were inactive (follow-up assays come after a bar, where shown).

COc1ccccc1N1CCN(CC(O)c2ccc3cc[nH]c3c2)CC1 (stereo unspecified)	Neddylation inh 44 (no result: HDAC3 inhib) | Neddyl inh conf inactive
COC(=O)c1ccc(COc2ccccc2/C=N/NS(=O)(=O)c2ccc(C)cc2)cc1	none
C=CCn1c(COc2ccccc2)nnc1SCC(=O)N/N=C/c1cc(Cl)ccc1O	Cardio protect 86
CCc1ccc(-c2csc(NC(=O)C3CC(=O)N(c4ccc5c(c4)OCCO5)C3)n2)cc1 (stereo unspecified)	Neddylation inh 53 | Neddyl inh conf inactive
CCC1Sc2ccccc2N(CC(=O)NCc2ccccc2OC)C1=O (stereo unspecified)	none
CC1(c2nnc(-c3ccc(Cl)cc3)o2)CC(c2cccnc2)=NO1 (stereo unspecified)	none
COc1ccc(CCNC(=O)C(C)n2nc(C)n3c(cc4occc43)c2=O)cc1OC (stereo unspecified)	none
O=C(CCc1nc2ccccc2c(=O)[nH]1)N1CCN(S(=O)(=O)c2ccc(Cl)c(C(F)(F)F)c2)CC1	none
CC/C(=N/O)C(=O)c1ccc(Br)cc1	none
OCCC1CN(Cc2cccn2-c2nccs2)CCN1Cc1ccc(F)c(F)c1 (stereo unspecified)	none
CC1(C)c2[nH]c3ccccc3c2C[C@@H]2C(=O)N(c3ccc(F)cc3F)C(=O)N21	none
Cc1ccc(CNC(=O)CC(C)S(=O)(=O)c2ccc3c(c2)NC(=O)CO3)cc1 (stereo unspecified)	none
CCOC(=O)C1CCCN(C(=O)c2cc3cc(OC)c(OC)cc3[nH]2)C1 (stereo unspecified)	Neddylation inh 43
O=C(COC(=O)c1cc2c(s1)CCC2)Nc1ccc(F)cc1	none
O=C(NCc1nnc(SCC(=O)N2CCOCC2)o1)c1c(F)cccc1F	HDAC3 inhib inconclusive
CCN(CC)CCN(C(=O)c1cc2c(ccc3ccccc32)oc1=O)c1nc2cc3c(cc2s1)OCCO3	Neddylation inh 56 | Neddyl inh conf inactive
O=C(CCCCC(=O)NCc1cccs1)NCc1cccs1	none
CO[C@@H]1CN(C)C(=O)c2cc(NC(=O)Nc3cc(F)ccc3F)ccc2OC[C@H](C)N(C(=O)c2cnccn2)C[C@@H]1C	none (no result: GRK2 inh, HDAC3 inhib, Cardio protect)
CCOC(=O)C1CCN(C(c2cc3c(C)ccc(C)c3[nH]c2=O)c2nnnn2C2CCCCC2)CC1 (stereo unspecified)	Cardio protect 57
COc1ccc(-c2cnc3ccccc3n2)cc1NC(=O)CNC(=O)c1ccccc1	Neddylation inh 39 | Neddyl inh conf inactive
O=C(CSc1nc2ccccc2c(=O)n1-c1ccccc1Cl)NCC1CCCO1 (stereo unspecified)	none
Cc1csc2ncc(C(=O)NCCc3ccccc3)c(=O)n12	Neddylation inh 47 | Neddyl inh conf inactive
O=c1cc(-c2ccccc2)c2ccc(O)c(CN3CCCCC3)c2o1	Neddylation inh 50 | Neddyl inh conf inactive
CCCC(=O)N1CCN(c2nc(CC(C)C)c3c(c2C#N)CCC3)CC1	Neddylation inh 38 | Neddyl inh conf inactive
COc1ccc(/C=N/NC(=O)c2ccc(-c3ccccc3)cc2)cc1O	none
Cc1nn(-c2ccccc2)c(N2CCCC2)c1/C=N/NC(=O)c1ccccc1O	Neddylation inh 45 | Neddyl inh conf inactive
CCCCNC(=O)CCC(=O)Nc1ccc2nc(N3CCN(C)CC3)cc(C)c2c1	none
COc1ccc(-c2cc(C(F)(F)F)n3ncc(C(=O)NCc4ccco4)c3n2)cc1	none (not shown: Neddylation inh)
Cc1cc(N2CCN(C)CC2)nc2ccc(NC(=O)CCC(=O)NCc3ccco3)cc12	Neddylation inh 43 | Neddyl inh conf inactive
Cn1nc(C(=O)OCC(=O)N2CCc3ccccc32)c2ccccc2c1=O	none
C[C@H](NC(=O)c1ncn2c1c(=O)[nH]c1ccc(Br)cc12)c1ccccc1	none (no result: GRK2 inh, HDAC3 inhib)
COc1cccc(-c2nc(C#N)c(N3CCN(C(=O)c4ccco4)CC3)o2)c1	Neddylation inh 56 | Neddyl inh conf inactive
COC(=O)c1ccccc1NC(=O)NCC1CCCO1 (stereo unspecified)	Neddylation inh 44 | Neddyl inh conf inactive
COc1cc(/C=N\NC(=O)c2ccc(-c3ccccc3)cc2)cc(Br)c1O	Neddylation inh 45 (no result: HDAC3 inhib) | Neddyl inh conf inactive
C[C@H](NC(=O)c1cc2c(cn1)[nH]c1ccccc12)C(=O)O	Neddylation inh 42 | Neddyl inh conf active
CSc1ccc(-c2sc(Nc3cccc4ccccc34)n[n+]2-c2ccccc2)cc1	none
COc1ccc2oc(C(=O)NC3(C)CCS(=O)(=O)C3)c(C)c2c1 (stereo unspecified)	Neddylation inh 58
CCCN1CCN(CCCNC(=O)c2cc3c(=O)[nH]c4ccccc4c3s2)CC1	none (not shown: Neddylation inh)
COC(=O)c1ccc(C(=O)OC)c(=O)[nH]1	Neddylation inh 49
O=C(COC(=O)Cc1n[nH]c(=O)c2ccccc12)NNC(=O)c1ccccc1	none (no result: HDAC3 inhib)
Cc1cccc(OC(C)C(=O)Nc2ccc(N3CCCCC3)cc2)c1 (stereo unspecified)	none
COc1cc(Cl)c(C)cc1NC(=O)c1ccccc1NC(=O)CN1CCN(C(C)=O)CC1	none (no result: GRK2 inh, HDAC3 inhib)
Cc1nc2ccccc2c(=O)n1NC(=O)c1c(F)cccc1F	none
CC(=O)Nc1ccc(/C=N/N2CCCCC2)cc1	none
COc1ccc(C2C(C#N)=C(N)Oc3cc(O)ccc32)cc1Cl (stereo unspecified)	Neddylation inh 48 | Neddyl inh conf inactive
N#CC(CO)(Cc1ccc(OC(F)F)cc1)c1nc2ccccc2[nH]1 (stereo unspecified)	none
COc1ccccc1NC(=O)CNC(=O)c1ccccc1	none
CCCCCC(=O)N/N=C(\C)c1ccccn1	Cardio protect 61
O=C(O)c1cc2cc(OCc3ccccc3)ccc2[nH]1	Neddylation inh 51 | Neddyl inh conf inactive
COc1cccc(NC(=O)COc2cccc3c2CCNC3=O)c1	Cardio protect 56
CC(=O)Nc1cccc(NC(=S)Nc2ccc(F)cc2F)c1	none
CCOC(=O)C1=C(COC(=O)/C=C/c2ccc(F)cc2)NC(=O)NC1C (stereo unspecified)	Cardio protect 45 (no result: GRK2 inh, HDAC3 inhib)
CCc1ccc2c(c1)C(=O)C[C@]1(CCC[C@H](C)C1)O2	Neddylation inh 26 | Neddyl inh conf inactive
COc1ccc(CCC(=O)OCC(=O)N(C)c2c(N)n(Cc3ccccc3)c(=O)[nH]c2=O)cc1	none
Cc1ccc(S(=O)(=O)/N=C/c2cc(Br)ccc2O)cc1	Cardio protect 54
CCN(CC)c1ccc(C(=O)N/N=C/c2ccc(OC)cc2OC)cc1	Neddylation inh 42 | Neddyl inh conf inactive
O=C1CC2(CCCC2)Oc2ccc(F)cc21	none
CSc1ccccc1NC(=O)c1cc2c(=O)n3ccccc3nc2s1	Neddylation inh 48
CCn1nc(NC(=O)c2cccnc2)c2cc3ccccc3nc21	Neddylation inh 41 | Neddyl inh conf inactive
